Reference: PubChem BioAssay (Tox21)
Results filed as inconclusive are left out. Entries that show only a call come without a potency. Activity calls are given as the source filed them. Unless noted, calls come from the whole dose curve; as a rule, active = well fitted curve in the direction sought with a large enough effect in the repeat runs; inconclusive = weak or mixed curves; inactive = no such curve, though single readings can be large; an effect the other way counts as inactive or inconclusive.

Legend:
[1] = qHTS assay to identify small molecule antagonists of the retinoid acid receptor (RAR) signaling pathway - cell viability counter screen (AID 1159551); note: nearly all actives have a fitted effect of over 35% in size
How it was run: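 ATP-based viability, C3RL4 cells, 6 h at 37 C with 1 uM final retinol co-added after compound; luminescence read 30 min post CellTiter-Glo, RT.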

[2] = qHTS assay to identify small molecule antagonists of the estrogen related receptor (ERR) signaling pathway from Tox21 library - cell viability counter screen (AID 1224834); note: nearly all actives have a fitted effect of over 30% in size; note: potency is the fitted concentration of half-maximal effect
How it was run: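 Compounds in DMSO were pinned onto ERR cells that had been incubated for 6 h, and the plates were held at 37 C for 17.5 h. CellTiter-Fluor reagent was then added and fluorescence was measured after 30 min.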

[3] = biological target: Luciferin 4-monooxygenase (Photinus pyralis) (UniProt P08659); test: qHTS assay to identify small molecule inhibitors of firefly luciferase (AID 1224835); note: nearly all actives have a fitted effect of over 25% in size; note: potency is the fitted concentration of half-maximal effect
Chain of Luciferin 4-monooxygenase (Photinus pyralis) (P08659 whole entry, looked up): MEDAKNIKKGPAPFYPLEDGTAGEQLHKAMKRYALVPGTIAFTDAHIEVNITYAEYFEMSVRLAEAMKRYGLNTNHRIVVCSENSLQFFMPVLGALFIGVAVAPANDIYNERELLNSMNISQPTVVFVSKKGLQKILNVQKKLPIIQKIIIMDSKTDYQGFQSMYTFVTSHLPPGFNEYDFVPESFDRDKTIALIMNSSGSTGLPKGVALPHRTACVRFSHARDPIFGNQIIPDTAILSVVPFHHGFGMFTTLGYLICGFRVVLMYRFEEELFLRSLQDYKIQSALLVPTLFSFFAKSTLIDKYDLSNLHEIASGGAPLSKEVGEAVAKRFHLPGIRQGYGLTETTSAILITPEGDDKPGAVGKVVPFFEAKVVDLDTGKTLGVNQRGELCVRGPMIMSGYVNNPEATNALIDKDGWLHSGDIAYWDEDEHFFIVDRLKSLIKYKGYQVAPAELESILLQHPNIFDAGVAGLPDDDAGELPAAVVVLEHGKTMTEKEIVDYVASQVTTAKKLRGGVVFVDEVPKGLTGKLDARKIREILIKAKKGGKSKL
How it was run: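 Inhibition of purified Photinus luciferase is measured by luminescence. Substrate levels (D-luciferin, ATP) sit at their KM values. Each compound is tested in a concentration series.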

[4] = qHTS assay to identify small molecule agonists of the constitutive androstane receptor (CAR) signaling pathway - cell viability counter screen (AID 1224836); note: nearly all actives have a fitted effect of over 45% in size; note: potency is the fitted concentration of half-maximal effect
How it was run: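 Cell viability multiplexed with the CAR agonist screen: CellTiter-Fluor fluorescence after 23 hr at 37 C. HepG2-CYP2B6-hCAR cells got compounds at 15 concentrations with PK11195 at 0.75 uM final.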

[5] = qHTS assay to identify small molecule antagonists of the constitutive androstane receptor (CAR) signaling pathway - cell viability counter screen (AID 1224837); note: nearly all actives have a fitted effect of over 45% in size; note: potency is the fitted concentration of half-maximal effect
How it was run: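 Cells are seeded, rested 4 hr at 37 C/5% CO2, dosed with compound (15-point series) and 50 nM CITCO, incubated a further 23 hr, and then CellTiter-Fluor reagent is added before fluorescence is read. The line is HepG2 with stable hCAR and CYP2B6-2.2kb.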

[6] = biological target: Nuclear receptor subfamily 1 group I member 3 (Homo sapiens) (UniProt Q14994); test: qHTS assay to identify small molecule antagonists of the constitutive androstane receptor (CAR) signaling pathway (AID 1224838);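 note: HepG2 cells stably expressing hCAR with CYP2B6 luciferase reporter stimulated by CITCO; nearly all actives have a fitted effect of over 40% in size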; note: potency is the fitted concentration of half-maximal effect
Chain of Nuclear receptor subfamily 1 group I member 3 (Homo sapiens) (Q14994 whole entry, looked up): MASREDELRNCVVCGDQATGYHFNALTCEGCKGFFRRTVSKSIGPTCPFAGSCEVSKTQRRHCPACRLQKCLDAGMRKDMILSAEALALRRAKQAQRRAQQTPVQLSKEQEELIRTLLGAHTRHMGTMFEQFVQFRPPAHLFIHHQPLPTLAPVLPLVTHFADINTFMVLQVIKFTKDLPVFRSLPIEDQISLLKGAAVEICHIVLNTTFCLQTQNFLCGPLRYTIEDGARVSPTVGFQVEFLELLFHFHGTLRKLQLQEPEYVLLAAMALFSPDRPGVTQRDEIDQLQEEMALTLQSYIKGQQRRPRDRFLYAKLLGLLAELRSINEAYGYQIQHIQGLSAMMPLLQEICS
How it was run: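 Luminescence from a CYP2B6-2.2kb promoter reporter in hCAR-expressing HepG2 cells reflects CAR signaling. Cells received compounds at 15 concentrations and 50 nM CITCO (final), then incubated 24 h at 37 C/5% CO2.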

[7] = biological target: Nuclear receptor subfamily 1 group I member 3 (Homo sapiens) (UniProt Q14994); test: qHTS assay to identify small molecule agonists of the constitutive androstane receptor (CAR) signaling pathway (AID 1224839); note: nearly all actives have a fitted effect of over 15% in size; note: potency is the fitted concentration of half-maximal effect
How it was run: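 Luminescent ONE-Glo read-out after 24 hr, 37 C exposure of double-stable HepG2-CYP2B6-hCAR reporter cells to a 15-point compound series, in the presence of 0.75 uM PK11195 (final).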

[8] = qHTS assay to identify small molecule antagonists of the estrogen related receptor signaling pathway with the pleiotropic PPARgamma coactivator (PGC) from Tox21 10K library - cell viability counter screen (AID 1224840; active = well fitted cell-killing curve with a large enough effect in the repeat runs, not every such curve was filed as active; note: nearly all actives have a fitted effect of over 40% in size; note: potency is the fitted concentration of half-maximal effect)
How it was run: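 Cell viability is measured by CellTiter-Fluor fluorescence in PGC/ERR cells that receive compounds after a 6-hour attachment period and are then incubated 17.5 hours at 37 C.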

[9] = qHTS assay to identify small molecule agonists of the retinoic acid receptor (RAR) signaling pathway (AID 1159553); note: potency is the fitted concentration of half-maximal effect
How it was run: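 Quantitative high-throughput format: the Tox21 10K library was tested on C3RL4 RARE-luciferase cells for 6 hr at 37 C and 5% CO2, with luminescence measured after a 30 min room-temperature reagent step.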

[10] = biological target: Thyrotropin receptor (Homo sapiens) (UniProt P16473); test: qHTS assay to identify small molecule agonists of the thyroid stimulating hormone receptor (TSHR) signaling pathway (AID 1224843; calls by dose curve; note: nearly all actives have a fitted effect of over 45% in size; note: potency is the fitted concentration of half-maximal effect)
Chain of Thyrotropin receptor (Homo sapiens) (P16473 whole entry, looked up): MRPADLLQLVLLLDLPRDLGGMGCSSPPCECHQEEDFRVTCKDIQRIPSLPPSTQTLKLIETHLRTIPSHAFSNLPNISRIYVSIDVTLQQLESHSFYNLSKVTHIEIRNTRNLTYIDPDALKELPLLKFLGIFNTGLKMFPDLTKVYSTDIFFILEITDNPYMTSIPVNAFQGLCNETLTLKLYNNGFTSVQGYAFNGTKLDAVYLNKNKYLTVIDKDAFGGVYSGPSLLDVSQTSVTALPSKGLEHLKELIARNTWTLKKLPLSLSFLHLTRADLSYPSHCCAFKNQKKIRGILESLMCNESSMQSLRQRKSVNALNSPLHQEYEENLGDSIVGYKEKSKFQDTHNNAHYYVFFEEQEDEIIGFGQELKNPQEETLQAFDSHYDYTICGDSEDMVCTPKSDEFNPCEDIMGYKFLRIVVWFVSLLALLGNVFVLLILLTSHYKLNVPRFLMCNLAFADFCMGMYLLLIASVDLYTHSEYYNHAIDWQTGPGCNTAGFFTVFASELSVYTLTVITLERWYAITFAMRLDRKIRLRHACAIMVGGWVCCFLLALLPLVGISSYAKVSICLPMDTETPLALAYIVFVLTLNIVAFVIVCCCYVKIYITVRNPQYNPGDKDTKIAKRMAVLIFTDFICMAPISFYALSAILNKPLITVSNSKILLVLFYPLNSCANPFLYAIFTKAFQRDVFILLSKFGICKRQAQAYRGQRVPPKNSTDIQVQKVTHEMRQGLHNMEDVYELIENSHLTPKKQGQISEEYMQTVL
How it was run: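 A cell-based cAMP HTRF format was run in TSHR-transfected HEK293 cells, 800 per well. Treatment: 30 min, room temperature. Detection: 1 h with labelled cAMP and anti-cAMP cryptate. Concentration-response over 15 points, three replicates.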

[11] = qHTS assay to identify small molecule antagonists of the retinoic acid receptor (RAR) signaling pathway (AID 1159552; note: nearly all actives have a fitted effect of over 50% in size; note: potency is the fitted concentration of half-maximal effect)
How it was run: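 Luminescent RARE reporter read-out in C3RL4 cells: 6 hr co-treatment at 37 C of test compounds with retinol at 1 uM final. Cells plated overnight beforehand; luciferase reagent incubated 30 min at room temperature before reading.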

[12] = qHTS assay to identify small molecule antagonists of the estrogen related receptor signaling pathway with the pleiotropic PPARgamma coactivator (PGC) from Tox21 10K library (AID 1224841; call rule not given here; note: actives are mostly falling curves and most rising ones were filed inactive; nearly all actives have a fitted effect of over 50% in size; note: potency is the fitted concentration of half-maximal effect)
How it was run: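 Cells stably carrying the PGC/ERR reporter, seeded at 2,000 per well, received pin-transferred compounds 6 h post-plating. Exposure lasted 18 h at 37 C. Signal: One-Glo luminescence.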

[13] = qHTS assay to identify small molecule agonists of the estrogen related receptor signaling pathway with the pleiotropic PPARgamma coactivator (PGC) from Tox21 10K library (AID 1224842); note: nearly all actives have a fitted effect of over 15% in size
How it was run: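 Luminescence from One-Glo (30 min, room temperature) measured after PGC/ERR cells had 18 h at 37 C with pinned compound (23 nL in DMSO). Cells had been seeded at 2,000 per well and pre-incubated 6 h.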

[14] = qHTS assay to identify small molecule agonists of the RXR signaling pathway - cell viability counter screen (AID 1159529); note: nearly all actives have a fitted effect of over 50% in size; note: potency is the fitted concentration of half-maximal effect
How it was run: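 CellTiter-Glo luminescence gave viability in the wells also read for beta-lactamase. Cells (RXR-alpha-UAS-bla HEK 293T, 2% charcoal-stripped FBS medium) had 5 hr plating, then 16 hr compound exposure at 37 C; tetraoctyl ammonium bromide served as positive control.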

Compound	Potency [1]	Potency [2]	Potency [3]	Potency [4]	Potency [5]	Potency [6]	Potency [7]	Potency [8]	Potency [9]	Potency [10]	Potency [11]	Potency [12]	outcome [13]	Potency [14]
CCOC(=O)N(C)C(=O)CSP(=S)(OCC)OCC	inactive	inactive	inactive	inactive	inactive	inactive	34.4 µM (active)	inactive						
O=[N+]([O-])c1ccc(CBr)cc1	inactive	inactive	inactive	inactive	inactive	inactive		inactive	inactive	inactive				
Nc1cc(Cl)ccc1O	inactive	33.3 µM (active)	inactive	inactive	inactive	inactive	52.7 µM (active)	inactive		inactive				
O=c1oc2ccccc2c(O)c1C1CCCc2ccccc21 (stereo not drawn)	inactive	inactive		inactive	inactive	inactive	inactive	inactive	inactive		inactive	54.5 µM (active)	inactive	
CN1C[C@@H](NS(=O)(=O)N(C)C)C[C@@H]2c3cccc4c3c(cn4C)C[C@H]21	inactive	inactive	inactive	inactive	inactive	inactive		inactive		inactive				
COC(=O)C(C)Oc1ccc(Oc2ccc(Cl)cc2Cl)cc1 (stereo not drawn)		inactive	inactive	inactive	inactive	inactive	inactive	inactive			inactive	inactive	inactive	
CC(=O)Nc1cc([As](=O)(O)O)ccc1O		inactive	inactive	inactive	inactive	inactive	inactive	inactive	inactive	inactive		inactive	inactive	inactive
O=[N+]([O-])c1cccc2cccnc12	inactive	inactive	inactive	inactive	inactive	inactive		inactive	inactive	inactive	inactive			
CNC(=O)N(C)c1nc2ccccc2s1	inactive	inactive	35.6 µM (active)	inactive	inactive	inactive	24.3 µM (active)	inactive	2.43 µM (active)	inactive	inactive	inactive		
CNC(=O)Oc1ccc(N(C)C)c(C)c1		inactive	inactive	inactive	inactive	inactive		inactive	inactive	inactive		inactive	inactive	inactive
CC1=C(C(=O)Nc2ccccc2)S(=O)(=O)CCO1		61.1 µM (active)	inactive		inactive		inactive		inactive	inactive				inactive
C[C@]1(O)CC[C@H]2[C@@H]3CCC4=CC(=O)CC[C@]4(C)[C@@]3(F)[C@@H](O)C[C@@]21C		inactive	inactive	inactive	inactive			inactive		inactive				inactive
Nc1cnn(-c2ccccc2)c(=O)c1Cl		inactive	inactive	inactive	inactive	inactive	inactive	inactive		inactive				inactive
C=C(C)CN(CC)c1c([N+](=O)[O-])cc(C(F)(F)F)cc1[N+](=O)[O-]	inactive	inactive	inactive	inactive	inactive	inactive	inactive	inactive	inactive		inactive	inactive	inactive	
CCOP(=O)(OCC)OP(=O)(OCC)OCC	inactive	inactive	inactive	inactive	inactive	inactive	inactive	inactive		inactive				
c1cc[c]([Hg][c]2ccccc2)cc1	inactive		17.8 µM (active)	inactive	inactive				8.63 µM (active)	inactive				
CC(Oc1ccc(Oc2ncc(C(F)(F)F)cc2Cl)cc1)C(=O)O (stereo not drawn)	inactive	inactive	inactive	inactive	inactive	inactive	inactive	inactive	inactive	inactive	inactive	27.3 µM (active)	inactive	
CC(C(O)c1ccccc1)N(C)C/C=C/c1ccccc1 (stereo not drawn)	inactive	inactive	inactive	inactive	inactive	inactive	inactive	inactive	inactive	inactive				
CCN(CC)C(=O)[C@@H]1C=C2c3cccc4[nH]cc(c34)C[C@H]2N(C)C1	inactive	80 µM (active)	inactive			inactive	inactive		inactive				inactive	

Compound	Potency [1]	Potency [2]	Potency [3]	Potency [4]	Potency [5]	Potency [6]	Potency [7]	Potency [8]	Potency [9]	Potency [10]	Potency [11]	Potency [12]	outcome [13]	Potency [14]
CC(=O)CCc1ccc2c(c1)OCO2	inactive	inactive	inactive	inactive	inactive	inactive	inactive		inactive	inactive	inactive	inactive	inactive	
CCOP(=S)(OCC)SCSP(=S)(OCC)OCC	inactive	inactive	inactive	inactive	inactive	inactive	27.3 µM (active)	inactive			inactive			
CCOP(=S)(OCC)Oc1ncn(-c2ccccc2)n1	inactive	inactive		inactive	inactive	inactive	30.6 µM (active)	inactive			inactive			
NC(=O)O		inactive	inactive	inactive	inactive	inactive				inactive				inactive
N#CC(CCc1ccc(Cl)cc1)(Cn1cncn1)c1ccccc1 (stereo not drawn)		30.6 µM (active)	inactive			inactive	21.7 µM (active)	34.4 µM (active)	inactive	8.63 µM (active)	61.1 µM (active)	34.4 µM (active)	inactive	24.5 µM (active)
CCCSP(=S)(OCC)Oc1ccc(Cl)cc1Cl (stereo not drawn)		inactive	inactive	inactive	inactive	inactive	27.3 µM (active)	inactive	inactive	inactive	inactive	inactive	inactive	
N#CCNCC#N		inactive	inactive	inactive	inactive	inactive	inactive			inactive		inactive	inactive	
CCC/C(=N\OCC)C1=C(O)CC(CC(C)SCC)CC1=O (stereo not drawn)		inactive	inactive	inactive	inactive	inactive		inactive			inactive			inactive
COc1ccc2c(c1OC)CN1CCc3cc4c(cc3C1C2)OCO4 (stereo not drawn)	inactive		inactive	inactive	inactive			inactive		inactive				inactive
Nc1n[nH]c(N)n1	inactive	inactive	inactive		inactive	27.8 µM (active)	inactive	inactive	inactive	inactive				
CN1CCC(O)(c2ccc(F)cc2)C(C(=O)c2ccc(F)cc2)C1 (stereo not drawn)	inactive	inactive	inactive	inactive	inactive		inactive	inactive		inactive		inactive	inactive	
CS(=O)(=O)c1cc(C(F)(F)F)ccc1C(=O)c1cnoc1C1CC1	inactive	inactive	inactive	inactive	inactive	inactive	inactive	inactive	inactive	inactive		inactive	inactive	
CCC#N		inactive	inactive	inactive	inactive	inactive	inactive	inactive	inactive	inactive	inactive	inactive	inactive	inactive
CNC(=O)Oc1cccc(C(C)C)c1	inactive	inactive		inactive	inactive	inactive		inactive		inactive				inactive
O=[N+]([O-])c1cccc(O)c1		inactive	inactive	inactive	inactive	inactive	inactive		inactive	inactive				inactive
CCOP(=S)(OCC)Oc1cc(-c2ccccc2)on1	inactive	inactive	31.7 µM (active)	inactive	inactive	inactive	34.4 µM (active)	inactive			inactive			
NC(=S)C(N)=S		inactive	inactive	inactive	inactive	inactive	inactive	inactive	inactive				inactive	inactive
COc1cccc2c1cc([N+](=O)[O-])c1c(C(=O)O)cc3c(c12)OCO3		30.6 µM (active)	71 µM (active)	27.3 µM (active)	27.3 µM (active)	12.2 µM (active)	inactive			inactive		inactive	inactive	17.4 µM (active)
